Data on 20 molecules can be found in PubChem BioAssay.

A short description of assay [1]: antimalarial activity against Dd2 strain (AID 2302;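 active = growth inhibition above 50% at the single 2 µM test dose, taken to imply half-maximal potency below 2 µM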;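 also: 0% = DMSO untreated growth and 100% = chloroquine plus artemisinin killed control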). The conditions noted are these: P. falciparum Dd2 in RBCs, LDH growth readout, 72 h; at 2 µM; hits give high values.
Assay [2] is described as follows: human hepatoma cell viability loss – ATP luminescence, cytotoxicity control for P. falciparum antimalarial project, primary screen (AID 2303;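 active = inhibition above 50%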;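 also: 0% = DMSO wells and 100% = digitonin-killed cells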). The conditions noted are these: HepG2 viability, 24-48 h, at 10 µM, hits give high values.
Assay [3] deals with L-lactate dehydrogenase (Plasmodium falciparum (isolate CDC / Honduras)) (UniProt Q27743). In words: PfLDH activity inhibition – cell lysate, 3D7 strain, counter-screen for P. falciparum growth inhibition project (AID 2304).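 Also: 0% = vehicle and 100% = reference inhibitor.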 The conditions noted are these: P. falciparum 3D7 crude extract, LDH APAD/NBT absorbance; at 2 µM; hits give high values. (A counterscreen serves to expose hits that act by an unwanted route or on another target.)

The nature of assay [4]: inhibition of 3D7 malaria parasite growth – strain 3D7 (AID 2306).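 Also: 0% = DMSO wells and 100% = chloroquine plus artemisinin control wells.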 As to conditions: P. falciparum 3D7 erythrocytic growth, LDH absorbance, 72 h; at 2 µM; hits give high values.
Assay [5] concerns the target Calcium-dependent protein kinase 1 (Plasmodium falciparum (isolate 3D7)) (UniProt P62344). In words: PfCDPK1 kinase inhibitors, biochemical, TCAMS library (AID 1159585; cut-off not given, nearly all actives have IC50 up to about 0.98 µM;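 also: inhibitors leave more ATP so luminescence rises with inhibition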). The conditions noted are these: recombinant PfCDPK1, Kinase-Glo ATP depletion luminescence. Background: Kinase-Glo reads ATP consumption through a luciferase reaction.
In assay [6] the target is Plasmodium falciparum protein kinase 6 (PK6, PF3D7_1337100) (UniProt Q8IDW1). The experiment in a line: PfPK6 kinase inhibitors, biochemical, TCAMS library (AID 1159586). As to conditions: recombinant PfPK6, Kinase-Glo ATP depletion luminescence.
The target in assay [7] is Protein kinase 7 (PK7), Plasmodium falciparum 3D7 (PF3D7_0213400) (UniProt Q7YTF7). In words: inhibition of Plasmodium PK7 catalytic activity – biochemical, TCAMS antimalarial set, Kinase-Glo luminescence (AID 1159587). As to conditions: recombinant PfPK7, Kinase-Glo ATP depletion luminescence.
In assay [8] the target is Calcium-dependent protein kinase 4 (Plasmodium falciparum (isolate 3D7)) (UniProt Q8IBS5). In words: PfCDPK4 kinase inhibitors, biochemical, TCAMS library (AID 1159588; cut-off not given, nearly all actives have IC50 up to about 0.91 µM). The conditions noted are these: recombinant PfCDPK4, Kinase-Glo ATP depletion luminescence.

Unmarked numbers belong to inactive results. For some of these results: Results with a measured potency or affinity are listed apart. Active and inactive are the calls of the source. Unless noted, no rule for the calls is given here.

Chain of Calcium-dependent protein kinase 4 (Plasmodium falciparum (isolate 3D7)) (Q8IBS5 whole entry, looked up): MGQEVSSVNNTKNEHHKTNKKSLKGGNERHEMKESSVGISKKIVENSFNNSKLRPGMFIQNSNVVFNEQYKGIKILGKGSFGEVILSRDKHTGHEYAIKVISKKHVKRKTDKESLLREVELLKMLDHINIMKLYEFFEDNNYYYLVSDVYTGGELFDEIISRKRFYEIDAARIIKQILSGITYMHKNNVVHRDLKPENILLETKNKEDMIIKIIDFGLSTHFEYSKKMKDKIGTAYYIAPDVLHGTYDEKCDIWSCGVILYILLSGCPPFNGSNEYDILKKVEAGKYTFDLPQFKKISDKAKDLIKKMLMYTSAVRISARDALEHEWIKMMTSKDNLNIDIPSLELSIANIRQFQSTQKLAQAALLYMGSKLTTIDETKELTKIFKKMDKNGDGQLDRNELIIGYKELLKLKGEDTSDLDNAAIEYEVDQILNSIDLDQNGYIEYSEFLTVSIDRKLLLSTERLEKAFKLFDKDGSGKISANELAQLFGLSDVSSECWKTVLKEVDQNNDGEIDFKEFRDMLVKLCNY
Chain of Plasmodium falciparum protein kinase 6 (PK6, PF3D7_1337100) (Q8IDW1 1-305): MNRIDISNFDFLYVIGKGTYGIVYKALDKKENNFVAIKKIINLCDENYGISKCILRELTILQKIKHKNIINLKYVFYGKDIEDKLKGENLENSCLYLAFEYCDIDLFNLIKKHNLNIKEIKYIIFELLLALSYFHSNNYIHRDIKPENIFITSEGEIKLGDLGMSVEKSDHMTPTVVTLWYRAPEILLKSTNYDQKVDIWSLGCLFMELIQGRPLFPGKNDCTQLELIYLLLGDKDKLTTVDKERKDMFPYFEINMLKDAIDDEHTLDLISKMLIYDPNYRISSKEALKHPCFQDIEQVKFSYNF
Chain of Calcium-dependent protein kinase 1 (Plasmodium falciparum (isolate 3D7)) (P62344 whole entry, looked up): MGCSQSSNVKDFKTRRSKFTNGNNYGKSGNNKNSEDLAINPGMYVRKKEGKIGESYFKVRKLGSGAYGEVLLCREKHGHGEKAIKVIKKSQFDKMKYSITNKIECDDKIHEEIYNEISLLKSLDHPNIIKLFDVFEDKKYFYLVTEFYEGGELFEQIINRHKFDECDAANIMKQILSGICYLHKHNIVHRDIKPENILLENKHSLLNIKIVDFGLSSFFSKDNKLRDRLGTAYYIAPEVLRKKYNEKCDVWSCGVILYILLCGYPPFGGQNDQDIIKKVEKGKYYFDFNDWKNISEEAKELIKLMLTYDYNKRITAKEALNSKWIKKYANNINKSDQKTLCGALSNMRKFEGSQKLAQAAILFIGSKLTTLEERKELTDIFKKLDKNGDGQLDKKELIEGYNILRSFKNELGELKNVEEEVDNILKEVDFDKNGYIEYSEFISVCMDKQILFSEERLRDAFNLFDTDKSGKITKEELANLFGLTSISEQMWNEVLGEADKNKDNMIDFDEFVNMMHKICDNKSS
Chain of L-lactate dehydrogenase (Plasmodium falciparum (isolate CDC / Honduras)) (Q27743 whole entry, looked up): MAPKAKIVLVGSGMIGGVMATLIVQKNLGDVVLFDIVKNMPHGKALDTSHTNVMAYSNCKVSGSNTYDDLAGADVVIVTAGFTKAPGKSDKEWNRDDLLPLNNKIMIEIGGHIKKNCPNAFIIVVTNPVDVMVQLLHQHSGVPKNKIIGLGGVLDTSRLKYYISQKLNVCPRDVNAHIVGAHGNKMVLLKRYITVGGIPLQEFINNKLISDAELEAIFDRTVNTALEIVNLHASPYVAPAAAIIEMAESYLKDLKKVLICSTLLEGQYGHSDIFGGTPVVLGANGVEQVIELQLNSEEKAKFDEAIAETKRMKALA
Chain of Protein kinase 7 (PK7), Plasmodium falciparum 3D7 (PF3D7_0213400) (Q7YTF7 1-343): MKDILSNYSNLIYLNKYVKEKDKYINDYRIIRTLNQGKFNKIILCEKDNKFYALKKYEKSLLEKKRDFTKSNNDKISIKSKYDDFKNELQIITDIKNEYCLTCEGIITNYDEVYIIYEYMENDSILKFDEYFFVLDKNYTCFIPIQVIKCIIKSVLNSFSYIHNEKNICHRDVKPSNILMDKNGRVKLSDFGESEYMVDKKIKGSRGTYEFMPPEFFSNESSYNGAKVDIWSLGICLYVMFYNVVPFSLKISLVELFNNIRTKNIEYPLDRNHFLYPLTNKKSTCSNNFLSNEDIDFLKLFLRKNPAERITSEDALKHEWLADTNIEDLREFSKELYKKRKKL

For orientation: inhibition means the drop in the measured response relative to a control, in per cent. Turning to `O=C(c1cc(-c2ccccc2O)on1)N1CCN(C(c2ccccc2)c2ccccc2)CC1`, the growth inhibition in assay [1] is 88% (active); in assay [4] it was 97% (active). The inhibition is 12% in assay [2] and 1% in assay [3]. The outcome in assay [5], in assay [6], in assay [7] and in assay [8] was inactive.
For the molecule `O=c1cc(NCCCNCc2cccc(OC(F)(F)F)c2)[nH]c2ccccc12`, the growth inhibition in assay [1] is 72% (active); in assay [4] it was 97% (active). The results for the inhibition in assay [2] and in assay [3] were -4% and -1%, respectively. Moreover, the outcome in assay [5], in assay [6], in assay [7] and in assay [8] was inactive.
`COc1ccc(C2C(C(=O)OC3CCCCC3)=C(C)NC3=C2C(=O)CCC3)cc1Br` (stereo not given): the values for the growth inhibition in assay [1] and in assay [4] were 94% (active) and 95% (active), respectively. Further, the inhibition in assay [2] is 7%; in assay [3], -7%. The outcome in assay [5], in assay [6], in assay [7] and in assay [8] was inactive.
Regarding `CCNc1cc(C(=O)N[C@@H](Cc2ccccc2)[C@H](O)CNC(CC)c2cccc(Cl)c2)cc(N2CCCCS2(=O)=O)c1` (stereo not given in full), the growth inhibition in assay [1] was 98% (active); in assay [4], 100% (active). The inhibition was 12% in assay [2] and -2% in assay [3]. In addition, the result in assay [5], in assay [6], in assay [7] and in assay [8] was inactive.
Turning to `COc1ccc(Nc2ccnc3cc4ccccc4cc23)cc1`, the growth inhibition in assay [1] was 73% (active); in assay [4] it was 101% (active). The inhibition in assay [2] was 32%; in assay [3], 3%. Besides, the result in assay [5], in assay [6], in assay [7] and in assay [8] was inactive.
With `CC(C)OCCCNC(=O)c1nc(-c2cccc(C(F)(F)F)c2)sc1C(C)C`, the growth inhibition in assay [1] is 34%; in assay [4], 94% (active). Also, the figures for the inhibition in assay [2] and in assay [3] were -7% and -8%, respectively. Moreover, the result in assay [5], in assay [6], in assay [7] and in assay [8] was inactive.
Turning to `Cc1nc(N)nc(N)c1OCc1ccc(Cl)c(Cl)c1`, the figures for the growth inhibition in assay [1] and in assay [4] were 5% and 97% (active), respectively. In addition, the inhibition in assay [2] is 14%; in assay [3], -2%. The result in assay [5], in assay [6], in assay [7] and in assay [8] was inactive.
As to `O=C(c1ccco1)N1CCN(c2ccc([N+](=O)[O-])c(NC3CC3)c2)CC1`, the growth inhibition in assay [1] is 99% (active); in assay [4], 101% (active). In addition, the inhibition in assay [2] was -8%; in assay [3], 0%. In addition, the result in assay [5], in assay [6], in assay [7] and in assay [8] was inactive.
For `O=S(=O)(NCCN1CCCC1)c1cccc(-c2cccc(CNCCc3cccs3)c2)c1`, the growth inhibition in assay [1] was 45%; in assay [4], 102% (active). The inhibition was 30% in assay [2] and 0% in assay [3]. The result in assay [5], in assay [6], in assay [7] and in assay [8] was inactive.
With `CC(NC(=O)c1ccc(O)c(-c2ccc(Cl)c(Cl)c2)c1)C(=O)NCCN1CCCCC1` (stereo not given), the growth inhibition in assay [1] was 3%; in assay [4], 97% (active). Also, the values for the inhibition in assay [2] and in assay [3] were -2% and 2%, respectively. The outcome in assay [5], in assay [6], in assay [7] and in assay [8] was inactive.
As for `CCCN(CCC)CCCNc1ccc(C(=O)Nc2ccc(C(C)C)cc2)cc1[N+](=O)[O-]`, the growth inhibition in assay [1] is 38%; in assay [4], 98% (active). Moreover, the inhibition in assay [2] was 17%; in assay [3], -8%. The outcome in assay [5], in assay [6], in assay [7] and in assay [8] was inactive.
For `CC(C)(C)Nc1cc(C2CC2)nc(-c2ccccn2)n1`, the growth inhibition is 75% (active) in assay [1] and 88% (active) in assay [4]. Besides, the inhibition in assay [2] is -2%; in assay [3], -1%. The result in assay [5], in assay [6], in assay [7] and in assay [8] was inactive.
Turning to `C=CCn1c(=N)n(CC(O)c2ccc(Cl)c(Cl)c2)c2ccccc21` (stereo not given), the growth inhibition was 80% (active) in assay [1] and 91% (active) in assay [4]. The inhibition was 15% in assay [2] and 1% in assay [3]. Moreover, the outcome in assay [5], in assay [6], in assay [7] and in assay [8] was inactive.
Consider `Cc1ccn2c(N(Cc3ccccc3)C(=O)c3ccc(Cl)c(Cl)c3)c(-c3ccccc3)nc2c1`, for which the results for the growth inhibition in assay [1] and in assay [4] were -5% and 95% (active), respectively. For the same molecule, the inhibition in assay [2] is -20%; in assay [3] it was -7%. For the same molecule, the result in assay [5], in assay [6], in assay [7] and in assay [8] was inactive.
For the molecule `COc1ccc2nc(N)nc(C)c2c1`, the results for the growth inhibition in assay [1] and in assay [4] were 1% and 90% (active), respectively. Besides, the inhibition in assay [2] and in assay [3] was 5% throughout. For the same molecule, the result in assay [5], in assay [6], in assay [7] and in assay [8] was inactive.
For the molecule `O=C(Nc1ccc(-c2nc3ccccc3[nH]2)cc1)c1cccc(S(=O)(=O)N2CCCC2)c1`, the growth inhibition was 64% (active) in assay [1] and 100% (active) in assay [4]. The inhibition in assay [2] is 0%; in assay [3], -5%. The result in assay [5], in assay [6], in assay [7] and in assay [8] was inactive.
In the case of `Cc1cc2nc(-c3ccc(C(=O)NC4CCN(Cc5ccccc5)CC4)s3)[nH]c2cc1C`, the growth inhibition in assay [1] was 82% (active); in assay [4], 99% (active). In addition, the inhibition in assay [2] was 33%; in assay [3] it was 1%. Moreover, the outcome in assay [5], in assay [6], in assay [7] and in assay [8] was inactive.
For `COc1cccc(-c2cc(C(F)(F)F)n3ncc(C(=O)Nc4cc(C)ccc4O)c3n2)c1`, the growth inhibition is 99% (active) in assay [1] and 98% (active) in assay [4]. Also, the inhibition is -4% in assay [2] and 3% in assay [3]. Also, the result in assay [5], in assay [6], in assay [7] and in assay [8] was inactive.
With `CCC(C)c1ccc(NC(=O)C(C)c2ccc([N+](=O)[O-])cc2)cc1` (stereo not given), the growth inhibition in assay [1] is 100% (active); in assay [4] it was 101% (active). Further, the inhibition in assay [2] was 14%; in assay [3] it was -3%. Also, the outcome in assay [5], in assay [6], in assay [7] and in assay [8] was inactive.
`COc1cc(C(=O)N2CCOC(CCN3CCC[C@H]3C(=O)Nc3ccccc3)(c3ccc(Cl)c(Cl)c3)C2)cc(OC)c1OC` (stereo not given in full): the growth inhibition in assay [1] was 88% (active); in assay [4], 98% (active). Moreover, the inhibition in assay [2] was 3%; in assay [3] it was -2%. The result in assay [5], in assay [6], in assay [7] and in assay [8] was inactive.
